Inconclusive results are not listed. Values without a mark were called inactive. Active and inactive are the calls of the source. The call rests on the fitted dose curve.
On the % scale 0 is the no-effect control and ±100 the full control effect; potency means the concentration at half of the fitted maximal effect.

A short description of this experiment: Natriuretic polypeptide receptor (hNpr1) antagonism - Pilot counterscreen GloSensor control cell line (AID 1347045). The following applies: HEK293 cGMP GloSensor cells, SNP-stimulated luminescence, 20 min; series mostly up to 38.3 µM; activity change, negative = inhibition: at the top concentration. The gist of the method: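 The SNP-driven cGMP luminescence signal (50 uM, 20 min, room temperature) was measured in GloSensor HEK293 control cells. Compounds were tested as a LOPAC titration series and preincubated for 30-50 min.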
(The purpose of a counterscreen is to sort out artefacts and off-target activity.)
`O=C(O)/C=C/C(O)c1ccc(Cl)cc1` (centres undefined): the “activity change, negative = inhibition” value was 0.472%. For the compound `C[N+](C)(C)CCOP(=O)(O)OP(=O)([O-])OC[C@H]1O[C@@H](n2ccc(N)nc2=O)[C@H](O)[C@@H]1O`, the “activity change, negative = inhibition” value was 1.44%. On the same count and under the same terms, to `O=C(O)CC1CC(c2ccccc2)=NO1` (centres undefined) belongs -1.34%; to `CC(N)C(=O)OC(C)(C)Cc1ccc(Cl)cc1` (centres undefined), 0.111%. Regarding `CCNC(=O)[C@H]1O[C@@H](n2cnc3c(N)nc(NCCc4ccc(CCC(=O)O)cc4)nc32)[C@H](O)[C@@H]1O`, the “activity change, negative = inhibition” value was 11.8%.

Consider `COc1ccc(/C=C/C(=O)Nc2ccccc2C(=O)O)cc1OC`, for which the Potency was 1850 nM (active). Turning to `N#C/C(=C\c1ccc(O)c(O)c1)C(=O)NCCCc1ccccc1`, the “activity change, negative = inhibition” value was -6.67%.

With `CC(C)Cc1ccc([C@H](C)C(=O)O)cc1`, the “activity change, negative = inhibition” value was 5.87%.

`Cc1ccccc1CNc1ncnc2c1ncn2C1OC(CO)C(O)C1O` (centres undefined): the “activity change, negative = inhibition” value was 17.7%.

The record behind these values is PubChem BioAssay (NCATS).
